Data published in PubChem BioAssay (NCI).
Compounds without any hit were thinned out: in the full panel of roughly 83,000, 20% have a hit.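 48-hour exposure, single concentration, 96-well plates; percent growth endpoint where 0 means no net growth. Active: below 10.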 A number with no mark means an inactive call. Activity calls are given as the source filed them.

What follows are molecules tested on HL-60(TB) leukemia (assay: NCI-60 one-dose screen, 48 h (100 = growth as untreated, 0 = no growth, -100 = all killed)). Conditions: 10 µM unless noted.
For Cc1ccccc1[C@H]1C(C(=O)c2ccc(Cl)cc2)C2(N[C@@H]1c1ccccc1)C(=O)Nc1ccc(Br)cc12 (stereo partly specified), the growth was -1.57% (active). Molecule OCC1(CCCc2ccccc2)CCCN(c2nccc3ccccc23)C1 (stereo unspecified) has a growth of 22.7%. CCCSc1nc(NC2CC2)c(C#N)c(-c2ccc(OC)cc2)n1 was tested, and the growth was 81%. CC1CCc2c(sc3nc(SCC(=O)c4cccc([N+](=O)[O-])c4)n(-c4ccccc4)c(=O)c23)C1 (stereo unspecified) gave a growth of 87.1%. N/C(=N\c1nc2ccccc2s1)NC(=O)Nc1ccccc1[N+](=O)[O-] was tested, and the growth was -11.1% (active). Work on O=[N+]([O-])c1cccc(-c2nnc3c(/C=C/c4ccccc4O)nc4ccccc4n23)c1 yielded a growth of 52.5%.
